# About 79,000 compounds went through this panel and 15% of them were active in at least one assay; those are over-represented in the sample as a whole. A number with no mark means an inactive call. Activity calls are given as the source filed them. Rule as the data show it: active = growth inhibition above about 70%; inactive = the rest.
# Tests used:
# [1] = NCI Yeast Anticancer Drug Screen. Data for the rad52 strain (AID 147);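 also: 0% = growth of vehicle-treated control cultures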; settings: S. cerevisiae rad52 mutant growth inhibition, active compounds read high
# Outline: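 Compounds are applied to a genetically defined yeast strain lacking normal DNA damage repair, and inhibition of growth is expressed relative to cultures given vehicle only.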
# [2] = NCI Yeast Anticancer Drug Screen. Data for the wt1 strain (AID 149);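 also: 0% = growth of vehicle-treated wt1 cultures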; settings: S. cerevisiae wt1 strain (SPY 50644) growth inhibition, active compounds read high
# Outline: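 wt1 yeast, compound-treated; % growth inhibition vs vehicle control.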
# [3] = NCI Yeast Anticancer Drug Screen. Data for the rad50EPP+ strain (AID 151);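 also: 0% = growth of vehicle-treated control cultures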; settings: S. cerevisiae rad50 mutant strain, active compounds read high
# Outline: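 Compounds were applied to the rad50EPP+ yeast strain, which bears a defined DNA repair alteration, and growth inhibition was determined relative to vehicle-treated cultures.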
# [4] = NCI Yeast Anticancer Drug Screen. Data for the mgt1 strain (AID 153); settings: S. cerevisiae mgt1 mutant growth inhibition, active compounds read high
# Outline: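 Strain: mgt1 yeast, one of a set carrying defined DNA damage repair or cell cycle control alterations. Compound-treated growth compared with vehicle.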
# [5] = NCI Yeast Anticancer Drug Screen. Data for the rad50 strain (AID 155);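 also: 0% = growth of vehicle-only cultures of the same strain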; settings: S. cerevisiae rad50 strain growth inhibition, active compounds read high
# Outline: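 Genetically altered yeast (DNA repair pathway); compound treatment; growth inhibition vs vehicle ctrl.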
# [6] = NCI Yeast Anticancer Drug Screen. Data for the mec2-1 strain (AID 157); settings: S. cerevisiae mec2-1 strain, active compounds read high
# Outline: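 Strain: mec2-1 (DNA repair/cell cycle alteration). Compound exposure, then growth measured; inhibition expressed relative to vehicle.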
# [7] = NCI Yeast Anticancer Drug Screen. Data for the rad14 strain (AID 159);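 also: 0% = growth of vehicle-treated control cultures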; settings: S. cerevisiae rad14 strain growth inhibition, active compounds read high
# Outline: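 Test compounds were applied to a repair-deficient yeast strain. Its growth was then compared with that of cultures given vehicle alone, and inhibition was expressed relative to those controls.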
# [8] = NCI Yeast Anticancer Drug Screen. Data for the sgs1 mgt1 strain (AID 161);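 also: 0% = growth of cultures given vehicle only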; settings: S. cerevisiae sgs1 mgt1 strain, active compounds read high
# Outline: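 Mutant yeast exposed to compound; growth scored against vehicle-only wells.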
# [9] = NCI Yeast Anticancer Drug Screen. Data for the CLN2oe strain (AID 163);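 also: 0% = growth of vehicle-only control cultures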; settings: S. cerevisiae CLN2oe strain, active compounds read high
# Outline: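 Growth of a genetically modified yeast strain is measured after compound exposure and compared with cultures given vehicle alone.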
# [10] = NCI Yeast Anticancer Drug Screen. Data for the cln2 rad14 strain (AID 165);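 also: 0% = growth equal to vehicle treated cultures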; settings: S. cerevisiae cln2 rad14 strain, active compounds read high
# Outline: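 Compounds are applied to the cln2 rad14 yeast strain, and growth is then compared with that of vehicle-treated cultures to give inhibition.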
# [11] = NCI Yeast Anticancer Drug Screen. Data for the bub3 strain (AID 167); settings: S. cerevisiae bub3 mutant strain, active compounds read high
# Outline: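 Yeast carrying a defined mutation is treated with each compound, and growth is compared with that of vehicle-exposed cells to give inhibition.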
# [12] = NCI Yeast Anticancer Drug Screen. Data for the wt2 strain (AID 169);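 also: 0% = growth of vehicle-treated yeast cultures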; settings: S. cerevisiae wt2 strain growth inhibition, active compounds read high
# Outline: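 This strain belongs to a panel of yeast strains with defined genetic alterations in DNA damage repair or cell cycle control. Compounds are applied, and growth inhibition is measured against vehicle-treated cultures.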
# [13] = NCI Yeast Anticancer Drug Screen. Data for the mlh1 strain (AID 171);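 also: 0% = growth of vehicle-treated control cultures of the same strain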; settings: S. cerevisiae mlh1 strain growth inhibition, active compounds read high
# Outline: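 Growth of the mutant yeast strain after compound exposure, expressed as inhibition relative to vehicle-only controls.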
# [14] = NCI Yeast Anticancer Drug Screen. Data for the sgs1 strain (AID 173);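 also: 0% = growth of vehicle-only control cultures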; settings: S. cerevisiae sgs1 mutant, active compounds read high
# Outline: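 Growth of a yeast strain bearing a defined genetic alteration is measured after compound treatment. Inhibition is expressed relative to vehicle-only controls.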
# [15] = NCI Yeast Anticancer Drug Screen. Data for the rad18 strain (AID 177); settings: S. cerevisiae rad18 mutant growth inhibition, active compounds read high
# Outline: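 Growth of the mutant yeast strain after compound exposure, normalised to vehicle-only cultures.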
# [16] = at 5.0 µM (retest, dose inferred, filed as 0.5)
# [17] = at 50.0 µM (retest, dose inferred, filed as 5.0)
smiles,measurement,setting,value
O=C1OC(CCl)CN1/N=C/c1ccc([N+](=O)[O-])o1 (stereo not given),growth inhibition,[1]; at 1.2 µM,-36%
same,growth inhibition,[1]; at 3.7 µM,-11%
same,growth inhibition,[1]; at 11.0 µM,19%
same,growth inhibition,[1]; at 33.0 µM,54%
same,growth inhibition,[1]; at 100.0 µM,88% (active)
same,growth inhibition,[2]; at 1.2 µM,-2%
same,growth inhibition,[2]; at 3.7 µM,2%
same,growth inhibition,[2]; at 11.0 µM,14%
same,growth inhibition,[2]; at 33.0 µM,21%
same,growth inhibition,[2]; at 100.0 µM,54%
same,growth inhibition,[3]; at 1.2 µM,-3%
same,growth inhibition,[3]; at 3.7 µM,-17%
same,growth inhibition,[3]; at 11.0 µM,14%
same,growth inhibition,[3]; at 33.0 µM,47%
same,growth inhibition,[3]; at 100.0 µM,73% (active)
same,growth inhibition,[4]; at 1.2 µM,-3%
same,growth inhibition,[4]; at 3.7 µM,-8%
same,growth inhibition,[4]; at 11.0 µM,-3%
same,growth inhibition,[4]; at 33.0 µM,1%
same,growth inhibition,[4]; at 100.0 µM,25%
same,growth inhibition,[5]; at 1.2 µM,-10%
same,growth inhibition,[5]; at 3.7 µM,-8%
same,growth inhibition,[5]; [16],19%
same,growth inhibition,[5]; at 11.0 µM,3%
same,growth inhibition,[5]; at 33.0 µM,45%
same,growth inhibition,[5]; [17],78% (active)
same,growth inhibition,[5]; at 50.0 µM,21.7%
same,growth inhibition,[5]; at 100.0 µM,80% (active)
same,growth inhibition,[6]; at 1.2 µM,-4%
same,growth inhibition,[6]; at 3.7 µM,-3%
same,growth inhibition,[6]; [16],9%
same,growth inhibition,[6]; at 11.0 µM,0%
same,growth inhibition,[6]; at 33.0 µM,7%
same,growth inhibition,[6]; [17],76% (active)
same,growth inhibition,[6]; at 50.0 µM,44.2%
same,growth inhibition,[6]; at 100.0 µM,19%
same,growth inhibition,[7]; at 1.2 µM,-7%
same,growth inhibition,[7]; at 3.7 µM,0%
same,growth inhibition,[7]; at 11.0 µM,14%
same,growth inhibition,[7]; at 33.0 µM,38%
same,growth inhibition,[7]; at 100.0 µM,71% (active)
same,growth inhibition,[8]; [16],35%
same,growth inhibition,[8]; [17],89% (active)
same,growth inhibition,[8]; at 50.0 µM,71.9% (active)
same,growth inhibition,[9]; at 1.2 µM,-7%
same,growth inhibition,[9]; at 3.7 µM,-8%
same,growth inhibition,[9]; at 11.0 µM,-6%
same,growth inhibition,[9]; at 33.0 µM,-7%
same,growth inhibition,[9]; at 100.0 µM,-2%
same,growth inhibition,[10]; [16],4%
same,growth inhibition,[10]; [17],73% (active)
same,growth inhibition,[10]; at 50.0 µM,47.1%
same,growth inhibition,[11]; at 1.2 µM,-8%
same,growth inhibition,[11]; at 3.7 µM,-4%
same,growth inhibition,[11]; [16],1%
same,growth inhibition,[11]; at 11.0 µM,-5%
same,growth inhibition,[11]; at 33.0 µM,2%
same,growth inhibition,[11]; [17],70% (active)
same,growth inhibition,[11]; at 50.0 µM,10%
same,growth inhibition,[11]; at 100.0 µM,16%
same,growth inhibition,[12]; at 1.2 µM,2%
same,growth inhibition,[12]; at 3.7 µM,2%
same,growth inhibition,[12]; at 11.0 µM,20%
same,growth inhibition,[12]; at 33.0 µM,54%
same,growth inhibition,[12]; at 100.0 µM,90% (active)
same,growth inhibition,[13]; at 1.2 µM,-9%
same,growth inhibition,[13]; at 3.7 µM,-4%
same,growth inhibition,[13]; at 11.0 µM,-1%
same,growth inhibition,[13]; at 33.0 µM,14%
same,growth inhibition,[13]; at 100.0 µM,69%
same,growth inhibition,[14]; at 1.2 µM,-6%
same,growth inhibition,[14]; at 3.7 µM,9%
same,growth inhibition,[14]; at 11.0 µM,49%
same,growth inhibition,[14]; at 33.0 µM,83% (active)
same,growth inhibition,[14]; at 100.0 µM,95% (active)
same,growth inhibition,[15]; at 1.2 µM,45%
same,growth inhibition,[15]; at 3.7 µM,72% (active)
same,growth inhibition,[15]; at 11.0 µM,91% (active)
same,growth inhibition,[15]; at 33.0 µM,95% (active)
same,growth inhibition,[15]; at 100.0 µM,96% (active)
Cc1ccc(NC(=O)/C(Cl)=C(\Cl)C(=O)O)cc1C,growth inhibition,[1]; at 1.2 µM,2%
same,growth inhibition,[1]; at 3.7 µM,7%
same,growth inhibition,[1]; at 11.0 µM,42%
same,growth inhibition,[1]; at 33.0 µM,99% (active)
same,growth inhibition,[1]; at 100.0 µM,99% (active)
same,growth inhibition,[2]; at 1.2 µM,-2%
same,growth inhibition,[2]; at 3.7 µM,-3%
same,growth inhibition,[2]; at 11.0 µM,2%
same,growth inhibition,[2]; at 33.0 µM,88% (active)
same,growth inhibition,[2]; at 100.0 µM,98% (active)
same,growth inhibition,[3]; at 1.2 µM,6%
same,growth inhibition,[3]; at 3.7 µM,16%
same,growth inhibition,[3]; at 11.0 µM,77% (active)
same,growth inhibition,[3]; at 33.0 µM,99% (active)
same,growth inhibition,[3]; at 100.0 µM,99% (active)
same,growth inhibition,[4]; at 1.2 µM,4%
same,growth inhibition,[4]; at 3.7 µM,7%
same,growth inhibition,[4]; at 11.0 µM,22%
same,growth inhibition,[4]; at 33.0 µM,99% (active)
same,growth inhibition,[4]; at 100.0 µM,99% (active)
same,growth inhibition,[5]; at 1.2 µM,2%
same,growth inhibition,[5]; at 3.7 µM,7%
same,growth inhibition,[5]; [16],13%
same,growth inhibition,[5]; at 11.0 µM,38%
same,growth inhibition,[5]; at 33.0 µM,99% (active)
same,growth inhibition,[5]; [17],99% (active)
same,growth inhibition,[5]; at 50.0 µM,99.2% (active)
same,growth inhibition,[5]; at 100.0 µM,98% (active)
same,growth inhibition,[6]; at 1.2 µM,6%
same,growth inhibition,[6]; at 3.7 µM,10%
same,growth inhibition,[6]; [16],15%
same,growth inhibition,[6]; at 11.0 µM,24%
same,growth inhibition,[6]; at 33.0 µM,99% (active)
same,growth inhibition,[6]; [17],100% (active)
same,growth inhibition,[6]; at 50.0 µM,99.5% (active)
same,growth inhibition,[6]; at 100.0 µM,99% (active)
same,growth inhibition,[7]; at 1.2 µM,3%
same,growth inhibition,[7]; at 3.7 µM,6%
same,growth inhibition,[7]; at 11.0 µM,26%
same,growth inhibition,[7]; at 33.0 µM,99% (active)
same,growth inhibition,[7]; at 100.0 µM,99% (active)
same,growth inhibition,[8]; [16],21%
same,growth inhibition,[8]; [17],100% (active)
same,growth inhibition,[8]; at 50.0 µM,99.5% (active)
same,growth inhibition,[9]; at 1.2 µM,3%
same,growth inhibition,[9]; at 3.7 µM,4%
same,growth inhibition,[9]; at 11.0 µM,13%
same,growth inhibition,[9]; at 33.0 µM,96% (active)
same,growth inhibition,[9]; at 100.0 µM,99% (active)
same,growth inhibition,[10]; [16],8%
same,growth inhibition,[10]; [17],99% (active)
same,growth inhibition,[10]; at 50.0 µM,72% (active)
same,growth inhibition,[11]; at 1.2 µM,7%
same,growth inhibition,[11]; at 3.7 µM,5%
same,growth inhibition,[11]; [16],21%
same,growth inhibition,[11]; at 11.0 µM,20%
same,growth inhibition,[11]; at 33.0 µM,99% (active)
same,growth inhibition,[11]; [17],99% (active)
same,growth inhibition,[11]; at 50.0 µM,99.5% (active)
same,growth inhibition,[11]; at 100.0 µM,99% (active)
same,growth inhibition,[12]; at 1.2 µM,0%
same,growth inhibition,[12]; at 3.7 µM,2%
same,growth inhibition,[12]; at 11.0 µM,11%
same,growth inhibition,[12]; at 33.0 µM,97% (active)
same,growth inhibition,[12]; at 100.0 µM,99% (active)
same,growth inhibition,[13]; at 1.2 µM,1%
same,growth inhibition,[13]; at 3.7 µM,4%
same,growth inhibition,[13]; at 11.0 µM,12%
same,growth inhibition,[13]; at 33.0 µM,96% (active)
same,growth inhibition,[13]; at 100.0 µM,99% (active)
same,growth inhibition,[14]; at 1.2 µM,1%
same,growth inhibition,[14]; at 3.7 µM,6%
same,growth inhibition,[14]; at 11.0 µM,29%
same,growth inhibition,[14]; at 33.0 µM,99% (active)
same,growth inhibition,[14]; at 100.0 µM,99% (active)
same,growth inhibition,[15]; at 1.2 µM,0%
same,growth inhibition,[15]; at 3.7 µM,3%
same,growth inhibition,[15]; at 11.0 µM,24%
same,growth inhibition,[15]; at 33.0 µM,99% (active)
same,growth inhibition,[15]; at 100.0 µM,99% (active)
